PostGolgi ctrl – growth of the yeast control strain, post-Golgi counter-screen; efflux-deficient yeast background strain, growth absorbance A615, 16 h; inhibition, % at 10 µM; actives 5% (n = 98,000); AID 738
PostGolgi yeast – growth inhibition of a yeast mutant, post-Golgi transport screen. post-Golgi transport phenotypic cell assay. inhibition, % at 10 µM. actives 0.9% (n = 98,000);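 further: yeast cells grown in 1536-well plates; yeast grown about 18 h at 30C before absorbance read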
CYP2C19 inh – inhibitors of human CYP2C19 | P33261 | CYP2C19 Supersomes, luciferin-H EGE luminescence, 30 min | inhibition, % at 5 µM | AID 778 | actives 21% (n = 96,000);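 active means CYP2C19 inhibition above a set limit at 5 µM in the primary screen, cut at about 50% in these data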;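 further: plate controls were negative control wells for no effect and 2.5 mM tranylcypromine positive control for full effect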
CYP2C9 act – activators of human CYP2C9. recombinant CYP2C9, luciferin-H conversion, luminescence; active compounds read high; factor 1 = untreated enzyme, 0 = blocked. activation factor at 5 µM. actives 1.4% (n = 96,000);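 active means activation factor of 2 or more for CYP2C9 at a 5 µM dose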;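 further: 0 = sulfaphenazole-blocked wells and 1 = vehicle-only wells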
Target sequence (P11712 whole entry, looked up): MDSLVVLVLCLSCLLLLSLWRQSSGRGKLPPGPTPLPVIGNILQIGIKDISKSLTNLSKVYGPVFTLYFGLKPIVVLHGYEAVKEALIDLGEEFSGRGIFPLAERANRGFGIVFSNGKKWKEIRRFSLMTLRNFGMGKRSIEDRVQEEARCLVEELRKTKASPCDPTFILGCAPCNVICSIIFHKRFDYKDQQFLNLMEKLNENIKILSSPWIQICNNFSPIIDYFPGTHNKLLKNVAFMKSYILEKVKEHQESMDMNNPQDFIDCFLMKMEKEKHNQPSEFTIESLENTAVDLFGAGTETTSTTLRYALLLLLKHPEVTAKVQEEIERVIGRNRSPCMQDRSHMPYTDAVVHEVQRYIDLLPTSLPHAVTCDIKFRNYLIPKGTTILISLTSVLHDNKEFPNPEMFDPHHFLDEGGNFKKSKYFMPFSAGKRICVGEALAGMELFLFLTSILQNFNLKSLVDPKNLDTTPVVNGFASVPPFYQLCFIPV
CYP2C19 activ – cytochrome P450 2C19 (human) activation; recombinant CYP2C19, luciferin-H EGE luminescence; active compounds read high; 0 = fully inhibited enzyme, 1 = untreated enzyme; activation factor at 5 µM; 96,000 tested, under 10 active;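 active means activation factor of at least 2 at 5 µM in the primary screen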;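 further: 0 = wells with 2.5 mM tranylcypromine and 1 = vehicle-only wells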
CYP2C9 inhib – inhibitors of human CYP2C9; CYP2C9 Supersomes, luciferin-H conversion, luminescence; inhibition, % at 5 µM; actives 20% (n = 96,000); P11712;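 active means blocking of liver enzyme CYP2C9 beyond about 50% at 5 µM, limit read from the data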
* = called active by the depositor; . = no result given. The list is not random: actives were taken first. Their share in the collection is about 32%. Unless noted, no stated cut-off is given here; in the data, active means inhibition above about 30%; inactive means the rest.

SMILES | PostGolgi ctrl | PostGolgi yeast | CYP2C19 inh | CYP2C9 act | CYP2C19 activ | CYP2C9 inhib
C=CCOC(=O)/C(=C\c1ccc(OC)cc1)NC(=O)c1ccco1 | 3.8 | -3.0 | 55.0* | 0.7 | 0.4 | 28.9
O=C(CN1C(=O)C2(OCCCO2)c2ccccc21)NCc1ccccc1 | 12.6 | -4.4 | 63.8* | 0.8 | 0.4 | 15.0
CCN(c1ccc(C)c(C)c1)S(=O)(=O)c1ccc2c(c1)CCN2C(=O)CCC(=O)O | 4.1 | 15.1 | -12.5 | 0.5 | 1.1 | 51.5*
CCn1c(SCc2nc(-c3cccs3)no2)nnc1-c1c[nH]c2ccccc12 | 15.8 | -7.3 | 14.7 | 0.4 | 0.9 | 56.8*
COc1ccc(-n2c(SCC(=O)Nc3nccs3)nc3sc4c(c3c2=O)CCN(C)C4)cc1 | -5.1 | 0.0 | 35.7 | 0.8 | 0.6 | 15.5
O=C(c1ccccc1)c1cccc(NC(=O)C2CC2)c1 | 7.2 | -8.6 | 62.4* | 1 | 0.4 | 4.3
CNc1oc(C)nc1S(=O)(=O)c1ccccc1 | -11.3 | -5.9 | -0.5 | 1 | 1 | -2.8
O=C(COC(=O)[C@H](Cc1ccccc1)NC(=O)c1ccco1)NCc1ccccc1 | 5.8 | -7.4 | 70.9* | 0.1 | 0.3 | 90.6*
Cc1ccc(S(=O)(=O)CCc2nnc(NC(=O)C3CCCO3)s2)cc1 (stereo not drawn) | -2.5 | 0.8 | 18.7 | 0.9 | 0.8 | 5.4
O=C(O)C1C2C=CC(C2)C1C(=O)N1CCOCC1 (stereo not drawn) | 52.6* | -9.5 | -10.9 | 1.1 | 1.1 | -11.9
CCc1ccc2[nH]c(=O)c(C(c3nnnn3CC3CCCO3)N3CCN4CCCC4C3)cc2c1 (stereo not drawn) | 30.3* | -12.3 | -14.5 | 1 | 1.1 | -2.2
Cc1sc(NC(=O)c2cccs2)c(C(N)=O)c1C | 37.0* | 6.9 | 65.9* | 0.2 | 0.3 | 81.3*
COc1ccc(OC)c(C(=O)CSc2nnc(Cc3cccs3)n2CCc2ccccc2)c1 | 15.7 | -0.2 | 55.2* | 0.6 | 0.4 | 36.9
CCCC(=O)Nc1ccc(C#Cc2ccccc2)cc1 | 11.6 | 16.8 | -5.1 | 1.5 | 1.1 | -50.5
O=C(CSc1nc2cc(S(=O)(=O)N3CCOCC3)ccc2o1)NC1CCCc2ccccc21 (stereo not drawn) | -5.1 | 5.2 | 73.7* | 0.4 | 0.3 | 60.3*
COc1ccc(N(CC(=O)Nc2ccc(C)cn2)S(=O)(=O)c2c(C)noc2C)cc1 | 7.8 | -5.9 | 72.7* | 0.3 | 0.3 | 70.1*
Cc1c(C(=O)NCc2ccc3c(c2)OCO3)oc2ccc(S(=O)(=O)N3CCCCC3)cc12 | 14.0 | -3.1 | 13.0 | 0.4 | 0.9 | 58.6*
Cc1cccc(-n2cnc3c(c2=O)c2nc4ccccc4nc2n3Cc2ccco2)c1 | . | . | 49.7 | 0.6 | 0.5 | 42.5
O=C(c1ccc2c(=O)n(-c3ccccc3)c(=O)[nH]c2c1)N1CCCCC1 | 21.6 | 1.7 | -8.6 | 1.1 | 1.1 | -5.0
O=C(NCCCNCc1ccccc1)c1ccccn1 | 36.1* | 4.8 | 5.4 | 1 | 0.9 | 1.3
O=C1/C(=C/c2cccs2)N=C(c2cccs2)N1Nc1ccccc1 | 22.2 | -0.7 | 3.2 | 0.1 | 1 | 92.8*
COc1ccc(/C=N/NC(=O)CC(=O)NCc2cccnc2)cc1 | -3.8 | 12.3 | -8.4 | 0.8 | 1.1 | 19.1
COC(=O)Cn1c(C)c(C(C)=O)c(C(C)=O)c1C | -3.6 | -0.8 | -10.8 | 1.2 | 1.1 | -15.1
Oc1ccccc1/C=N/NC1=NCCCCC1 | 9.6 | -3.7 | 4.3 | 1 | 1 | 0.0
O=C(NCc1ccccc1)C(c1cccnc1)N(Cc1ccco1)C(=O)c1ccccn1 (stereo not drawn) | 6.4 | -9.2 | 8.0 | 0.7 | 0.9 | 32.2
CCc1cccc2c(C(=O)Cn3nnc(-c4ccc(OC)c(OC)c4)n3)c[nH]c12 | -8.6 | -7.7 | 71.3* | 0.4 | 0.3 | 62.2*
CCc1nc(SCC(=O)Nc2c(C)nn(C)c2C)c2cnn(-c3ccccc3)c2n1 | 3.6 | -6.7 | 15.5 | 0.8 | 0.8 | 19.1
Clc1ccc(OCc2nnc(SCc3nc4ccccc4[nH]3)n2Cc2ccco2)cc1 | 57.0* | 56.0* | 12.0 | 0.4 | 0.9 | 62.0*
CCC(C)C(=O)Nc1cc(C(=O)OC)ccc1C(=O)OC (stereo not drawn) | 0.7 | -10.8 | 6.2 | 0.9 | 0.9 | 10.6

Screens (PubChem)
